According to publication PMC7862700, “An all-to-all approach to the identification of sequence-specific readers for epigenetic DNA modifications on cytosine”:

What was measured:
Assay in all cases: DAPPL (digital affinity profiling via proximity ligation, sequencing); 10 mM Tris-HCl pH 7.5, 50 mM NaCl, 1 mM DTT, 4% glycerol, room temperature, 30 min; GST-TFs on glutathione beads, 16-mer random dsDNA library, 0.1% formaldehyde crosslink after washing; high values mean tight binding
Settings in all cases: protein: recombinant; tags: N-terminal GST; dsDNA, one strand shown
FLI1 = biological target: T1, FLI1 (Homo sapiens, UniProt Q01543 1-452)
T1 sequence: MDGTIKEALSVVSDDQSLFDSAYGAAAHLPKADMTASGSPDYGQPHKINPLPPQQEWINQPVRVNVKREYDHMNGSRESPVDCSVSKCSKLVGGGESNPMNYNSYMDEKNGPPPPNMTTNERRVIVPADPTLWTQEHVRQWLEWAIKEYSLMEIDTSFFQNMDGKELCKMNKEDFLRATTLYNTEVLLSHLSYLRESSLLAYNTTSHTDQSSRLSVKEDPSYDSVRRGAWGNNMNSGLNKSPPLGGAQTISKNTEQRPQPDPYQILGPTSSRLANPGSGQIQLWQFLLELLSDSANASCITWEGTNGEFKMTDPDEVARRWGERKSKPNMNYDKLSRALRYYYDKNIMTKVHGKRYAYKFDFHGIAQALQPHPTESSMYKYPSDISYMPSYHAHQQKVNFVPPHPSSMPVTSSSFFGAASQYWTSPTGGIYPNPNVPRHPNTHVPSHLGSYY
Procedure, shortened: (§1)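 Sequencing on an Illumina NextSeq500 followed washing, crosslinking with 0.1% formaldehyde, proximity ligation (BsaI/T4 ligase, 1 h, 37 °C) and PCR amplification of pools that had been incubated for 30 min at room temperature with 200 nmole of a random double-stranded 16-mer DNA library in Tris/NaCl/DTT/glycerol buffer. Each pool held DNA-barcoded human transcription factors, expressed in yeast as GST fusions and captured on glutathione beads, plus a tag-only sample. Binding signal is a hexamer's read frequency for a factor divided by its frequency in the tag-only sample.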

ELK1 = biological target: T2, ELK1 (Homo sapiens, UniProt P19419 1-428)
T2 sequence: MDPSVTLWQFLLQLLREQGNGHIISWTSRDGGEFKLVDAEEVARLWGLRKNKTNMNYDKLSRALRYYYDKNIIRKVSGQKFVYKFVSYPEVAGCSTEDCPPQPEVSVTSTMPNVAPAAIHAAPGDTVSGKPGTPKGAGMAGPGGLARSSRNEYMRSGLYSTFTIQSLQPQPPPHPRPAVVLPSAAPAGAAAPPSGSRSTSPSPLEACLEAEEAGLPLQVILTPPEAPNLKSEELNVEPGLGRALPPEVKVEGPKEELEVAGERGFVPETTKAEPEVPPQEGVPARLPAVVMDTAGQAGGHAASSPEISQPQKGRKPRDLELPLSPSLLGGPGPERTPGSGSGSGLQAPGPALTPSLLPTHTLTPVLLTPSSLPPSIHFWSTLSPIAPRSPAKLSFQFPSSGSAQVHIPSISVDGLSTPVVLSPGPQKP
Procedure, shortened: as §1

GABPA = biological target: T3, GABPA (Homo sapiens, UniProt Q06546 1-454)
T3 sequence: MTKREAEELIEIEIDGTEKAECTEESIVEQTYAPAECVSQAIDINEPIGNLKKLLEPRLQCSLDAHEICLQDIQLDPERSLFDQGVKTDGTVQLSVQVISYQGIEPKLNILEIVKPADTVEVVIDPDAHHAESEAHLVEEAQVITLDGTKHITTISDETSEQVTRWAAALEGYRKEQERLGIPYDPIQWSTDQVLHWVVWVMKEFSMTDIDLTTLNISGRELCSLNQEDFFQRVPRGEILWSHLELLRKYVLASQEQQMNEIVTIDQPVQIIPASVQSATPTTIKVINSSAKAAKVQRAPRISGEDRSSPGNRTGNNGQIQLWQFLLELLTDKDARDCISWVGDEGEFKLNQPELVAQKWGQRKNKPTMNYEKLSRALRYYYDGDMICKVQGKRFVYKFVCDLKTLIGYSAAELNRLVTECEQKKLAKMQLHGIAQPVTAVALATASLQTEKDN
Procedure, shortened: as §1

ERG = biological target: T4, ERG (Homo sapiens, UniProt P11308 1-479)
T4 sequence: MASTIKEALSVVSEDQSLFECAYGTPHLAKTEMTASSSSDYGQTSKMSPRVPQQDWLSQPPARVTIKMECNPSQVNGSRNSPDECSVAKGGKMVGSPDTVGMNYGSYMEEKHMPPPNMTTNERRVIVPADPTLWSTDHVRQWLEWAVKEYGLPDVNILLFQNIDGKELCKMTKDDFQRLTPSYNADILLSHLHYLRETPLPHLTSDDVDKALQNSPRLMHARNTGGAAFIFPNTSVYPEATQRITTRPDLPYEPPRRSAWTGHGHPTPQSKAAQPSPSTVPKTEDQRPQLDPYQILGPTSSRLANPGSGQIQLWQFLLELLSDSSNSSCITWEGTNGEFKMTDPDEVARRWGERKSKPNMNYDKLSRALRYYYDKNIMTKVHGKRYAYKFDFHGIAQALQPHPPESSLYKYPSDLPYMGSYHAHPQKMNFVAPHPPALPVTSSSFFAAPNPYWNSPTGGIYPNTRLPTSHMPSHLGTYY
Procedure, shortened: as §1

ELF1 = ELF1 (Homo sapiens, UniProt P32519 1-619)
Procedure, shortened: as §1

EHF = biological target: T5, EHF (Homo sapiens, UniProt Q9NZC4 1-300)
T5 sequence: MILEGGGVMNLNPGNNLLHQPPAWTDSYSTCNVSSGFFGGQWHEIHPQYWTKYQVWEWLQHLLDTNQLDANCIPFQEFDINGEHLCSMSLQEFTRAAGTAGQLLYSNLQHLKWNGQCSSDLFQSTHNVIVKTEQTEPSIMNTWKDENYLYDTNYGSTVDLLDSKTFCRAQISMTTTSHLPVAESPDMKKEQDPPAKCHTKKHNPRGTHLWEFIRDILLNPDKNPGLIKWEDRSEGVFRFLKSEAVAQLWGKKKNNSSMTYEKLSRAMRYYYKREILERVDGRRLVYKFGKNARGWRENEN
Procedure, shortened: as §1

SPI1 = SPI1 (Homo sapiens, UniProt P17947 1-270)
Procedure, shortened: as §1

SPIB = SPIB (Homo sapiens, UniProt Q01892 1-262)
Procedure, shortened: as §1

ELK3 = biological target: T6, ELK3 (Homo sapiens, UniProt P41970 1-407)
T6 sequence: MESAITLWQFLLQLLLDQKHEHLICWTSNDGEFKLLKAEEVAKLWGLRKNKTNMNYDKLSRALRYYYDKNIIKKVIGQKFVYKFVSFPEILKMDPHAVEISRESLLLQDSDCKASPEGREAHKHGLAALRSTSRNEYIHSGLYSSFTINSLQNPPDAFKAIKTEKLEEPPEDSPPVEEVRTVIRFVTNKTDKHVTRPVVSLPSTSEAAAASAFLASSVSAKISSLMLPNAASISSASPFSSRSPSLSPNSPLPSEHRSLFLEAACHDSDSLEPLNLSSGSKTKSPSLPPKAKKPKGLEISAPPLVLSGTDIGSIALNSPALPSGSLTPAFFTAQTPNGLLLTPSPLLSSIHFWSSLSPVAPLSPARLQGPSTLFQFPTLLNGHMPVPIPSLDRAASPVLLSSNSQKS
Procedure, shortened: as §1

Chain of SPIB (Q01892 whole entry): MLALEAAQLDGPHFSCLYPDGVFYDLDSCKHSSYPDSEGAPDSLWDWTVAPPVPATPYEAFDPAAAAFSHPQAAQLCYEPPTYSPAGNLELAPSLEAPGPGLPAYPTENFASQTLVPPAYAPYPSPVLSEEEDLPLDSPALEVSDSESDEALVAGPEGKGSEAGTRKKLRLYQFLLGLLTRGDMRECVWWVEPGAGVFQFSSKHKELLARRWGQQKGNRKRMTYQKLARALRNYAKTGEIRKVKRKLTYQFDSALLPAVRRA
Chain of ELF1 (P32519 whole entry): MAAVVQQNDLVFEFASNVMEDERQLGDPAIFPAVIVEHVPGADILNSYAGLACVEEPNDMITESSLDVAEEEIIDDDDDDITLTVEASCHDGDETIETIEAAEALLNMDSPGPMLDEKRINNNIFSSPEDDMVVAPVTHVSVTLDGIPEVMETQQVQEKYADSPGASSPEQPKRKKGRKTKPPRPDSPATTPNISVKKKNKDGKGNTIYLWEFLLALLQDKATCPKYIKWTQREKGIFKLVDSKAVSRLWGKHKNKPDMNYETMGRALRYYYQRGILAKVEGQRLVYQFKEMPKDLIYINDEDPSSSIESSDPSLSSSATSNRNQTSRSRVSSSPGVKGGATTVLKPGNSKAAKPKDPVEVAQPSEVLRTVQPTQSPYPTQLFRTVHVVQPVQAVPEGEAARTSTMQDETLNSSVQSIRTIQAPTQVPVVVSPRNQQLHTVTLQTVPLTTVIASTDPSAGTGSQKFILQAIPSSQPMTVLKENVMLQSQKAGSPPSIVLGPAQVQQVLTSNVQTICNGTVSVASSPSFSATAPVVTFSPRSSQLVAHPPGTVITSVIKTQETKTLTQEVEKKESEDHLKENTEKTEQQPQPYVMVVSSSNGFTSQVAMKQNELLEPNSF

Sequence | binding signal (FLI1) | binding signal (ELK1) | binding signal (GABPA) | binding signal (ERG) | binding signal (ELF1) | binding signal (EHF) | binding signal (SPI1) | binding signal (SPIB) | binding signal (ELK3)
CTCCCG | 1.61 fold enrichment (6-mer frequency, TF over GST control) | 1.56 fold enrichment (6-mer frequency, TF over GST control) | 1.62 fold enrichment (6-mer frequency, TF over GST control) | 1.54 fold enrichment (6-mer frequency, TF over GST control) | 1.57 fold enrichment (6-mer frequency, TF over GST control) | 1.75 fold enrichment (6-mer frequency, TF over GST control) | 1.45 fold enrichment (6-mer frequency, TF over GST control) | 1.62 fold enrichment (6-mer frequency, TF over GST control) | 1.58 fold enrichment (6-mer frequency, TF over GST control)
CTCATT | 1.45 fold enrichment (6-mer frequency, TF over GST control) | 1.32 fold enrichment (6-mer frequency, TF over GST control) | 1.44 fold enrichment (6-mer frequency, TF over GST control) | 1.38 fold enrichment (6-mer frequency, TF over GST control) | 1.55 fold enrichment (6-mer frequency, TF over GST control) | 1.57 fold enrichment (6-mer frequency, TF over GST control) | 1.82 fold enrichment (6-mer frequency, TF over GST control) | 1.61 fold enrichment (6-mer frequency, TF over GST control) | 1.12 fold enrichment (6-mer frequency, TF over GST control)
AGATTC | 1.15 fold enrichment (6-mer frequency, TF over GST control) | 1.14 fold enrichment (6-mer frequency, TF over GST control) | 1.16 fold enrichment (6-mer frequency, TF over GST control) | 1.19 fold enrichment (6-mer frequency, TF over GST control) | 1.21 fold enrichment (6-mer frequency, TF over GST control) | 1.2 fold enrichment (6-mer frequency, TF over GST control) | 1.22 fold enrichment (6-mer frequency, TF over GST control) | 1.14 fold enrichment (6-mer frequency, TF over GST control) | 1.07 fold enrichment (6-mer frequency, TF over GST control)
ATGATA | 1.22 fold enrichment (6-mer frequency, TF over GST control) | 1.23 fold enrichment (6-mer frequency, TF over GST control) | 1.16 fold enrichment (6-mer frequency, TF over GST control) | 1.26 fold enrichment (6-mer frequency, TF over GST control) | 1.24 fold enrichment (6-mer frequency, TF over GST control) | 1.32 fold enrichment (6-mer frequency, TF over GST control) | 1.2 fold enrichment (6-mer frequency, TF over GST control) | 1.21 fold enrichment (6-mer frequency, TF over GST control) | 1.34 fold enrichment (6-mer frequency, TF over GST control)
ATCACC | 1.17 fold enrichment (6-mer frequency, TF over GST control) | 1.18 fold enrichment (6-mer frequency, TF over GST control) | 1.13 fold enrichment (6-mer frequency, TF over GST control) | 1.14 fold enrichment (6-mer frequency, TF over GST control) | 1.19 fold enrichment (6-mer frequency, TF over GST control) | 1.1 fold enrichment (6-mer frequency, TF over GST control) | 1.11 fold enrichment (6-mer frequency, TF over GST control) | 1.03 fold enrichment (6-mer frequency, TF over GST control) | 1.27 fold enrichment (6-mer frequency, TF over GST control)
GCTTTA | 1.19 fold enrichment (6-mer frequency, TF over GST control) | 1.13 fold enrichment (6-mer frequency, TF over GST control) | 1.08 fold enrichment (6-mer frequency, TF over GST control) | 1.05 fold enrichment (6-mer frequency, TF over GST control) | 1.09 fold enrichment (6-mer frequency, TF over GST control) | 1.09 fold enrichment (6-mer frequency, TF over GST control) | 1.16 fold enrichment (6-mer frequency, TF over GST control) | 1.09 fold enrichment (6-mer frequency, TF over GST control) | 1.24 fold enrichment (6-mer frequency, TF over GST control)
AAACCC | 1.26 fold enrichment (6-mer frequency, TF over GST control) | 1.32 fold enrichment (6-mer frequency, TF over GST control) | 1.22 fold enrichment (6-mer frequency, TF over GST control) | 1.25 fold enrichment (6-mer frequency, TF over GST control) | 1.32 fold enrichment (6-mer frequency, TF over GST control) | 1.27 fold enrichment (6-mer frequency, TF over GST control) | 1.22 fold enrichment (6-mer frequency, TF over GST control) | 1.34 fold enrichment (6-mer frequency, TF over GST control) | 1.36 fold enrichment (6-mer frequency, TF over GST control)
TCTCCT | 1.45 fold enrichment (6-mer frequency, TF over GST control) | 1.41 fold enrichment (6-mer frequency, TF over GST control) | 1.53 fold enrichment (6-mer frequency, TF over GST control) | 1.37 fold enrichment (6-mer frequency, TF over GST control) | 1.38 fold enrichment (6-mer frequency, TF over GST control) | 1.43 fold enrichment (6-mer frequency, TF over GST control) | 1.6 fold enrichment (6-mer frequency, TF over GST control) | 1.4 fold enrichment (6-mer frequency, TF over GST control) | 1.46 fold enrichment (6-mer frequency, TF over GST control)
